Laboratory results: PubChem BioAssay (NCI)
This is part of a sample that, as a whole, favours compounds with a hit. Of some 83,000 tested, about 20% had one in any assay.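 96-well plates, one dose, 48 hours. Percent growth reported; active if below 10.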 Values without a mark were called inactive. Active and inactive are the calls of the source.

How the values were obtained:
Test in all cases: NCI-60 one-dose screen, 48 h (100 = growth as untreated, 0 = no growth, -100 = all killed)
Details in all cases: 10 µM unless noted
RPMI-8226 leukemia = system: RPMI-8226 leukemia
OVCAR-8 ovarian = system: OVCAR-8 ovarian
OVCAR-5 ovarian = system: OVCAR-5 ovarian
OVCAR-4 ovarian = system: OVCAR-4 ovarian
SK-OV-3 ovarian = system: SK-OV-3 ovarian
IGROV1 ovarian = system: IGROV1 ovarian
OVCAR-3 ovarian = system: OVCAR-3 ovarian
HS 578T breast = system: HS 578T breast
NCI/ADR-RES ovarian = system: NCI/ADR-RES ovarian

Row | Compound | growth (RPMI-8226 leukemia) | growth (OVCAR-8 ovarian) | growth (OVCAR-5 ovarian) | growth (OVCAR-4 ovarian) | growth (SK-OV-3 ovarian) | growth (IGROV1 ovarian) | growth (OVCAR-3 ovarian) | growth (HS 578T breast) | growth (NCI/ADR-RES ovarian)
1 | C=C(CNCCc1ccc(O)cc1)[C@@H]1CC[C@]2(COC3CCCCO3)CC[C@]3(C)[C@H](CC[C@@H]4[C@@]5(C)CCC(NCCO)C(C)(C)[C@@H]5CC[C@]43C)[C@@H]12 (some centres not stated) | -56.8% (active) | -85.1% (active) | -93.1% (active) | -91.5% (active) | -48.9% (active) | -83.9% (active) | -94.4% (active) | -51.5% (active) | -79.3% (active)
2 | CC(C)n1nc(C#Cc2cccc(NC(=O)c3cccc(C(F)(F)F)c3)c2)c2c(N)ncnc21 | -11.8% (active) | -12.7% (active) | -27.5% (active) | 11.4% | -51.6% (active) | -61.6% (active) | 1.38% (active) | -31.2% (active) | -13% (active)
3 | CCOc1cc(N)ccc1C(=O)NCCCN(CC)CC | 95.9% | 118% | 93.9% | 109% | 110% | 96.5% | 105% | 99.1% | 94.2%
4 | Cc1c(C(=O)O[C@H]2[C@@H]3[C@H](C)CC[C@H]3[C@]3(C)O[C@@]2(C2CCCCC2)C[C@H]3OC(=O)CO)ccc2ccccc12 | -40.7% (active) | 28.6% | 61.1% | 39.4% | 62.6% | 63.3% | 29.3% | -29.6% (active) | 8.05% (active)
5 | C=C(C)[C@@H]1CC[C@]2(CN)CC[C@]3(C)[C@H](CC[C@@H]4[C@@]5(C)CCC(N)[C@@](C)(CO)[C@@H]5CC[C@]43C)[C@@H]12 (some centres not stated) | -51.8% (active) | -72.9% (active) | 48.5% | -4.67% (active) | -80.5% (active) | 67% | -75.9% (active) | -37.1% (active) | 76.2%
6 | O=C1NN(C(=O)c2ccc(O)cc2)C(c2ccccc2)=N/C1=C\c1cn(-c2ccccc2)nc1-c1ccccc1 | 90% | 97.2% | 94% | 95.3% | 92.6% | 91.5% | 112% | 99.8% | 99.7%
7 | N#Cc1c(NC(=O)c2cccc(C(F)(F)F)c2)sc2c1CCC(=O)C2 | -9.7% (active) | 10.4% | 12.9% | -80.7% (active) | 3.53% (active) | -50.7% (active) | -46.8% (active) | 1.32% (active) | 7.01% (active)
8 | C=C(C)[C@@H]1CC[C@]2(C(=O)NCC(=O)O)CC[C@]3(C)[C@H](CC[C@@H]4[C@@]5(C)Cc6c([nH]c7ccccc67)C(C)(C)[C@@H]5CC[C@]43C)[C@@H]12 | 79.8% | 78.4% | 107% | 75.9% | 75.1% | 83.3% | 90.5% | 56.9% | 95.4%
9 | O=C1N/C(=N/O)S/C1=C/c1cn(-c2ccccc2)nc1-c1ccccc1 | 98.8% | 89.9% | 109% | 111% | 77.6% | 77.4% | 93% | 83.1% | 99.8%
10 | Cc1cc(N(CCCNc2ccnc3cc(Cl)ccc23)Cc2ccccn2)nc(N2CCCC2)n1 | 48.9% | 73.4% | 87.6% | 63.1% | 102% | 87.5% | 88% | 88.9% | –
11 | CCOC(=O)C(=CNc1ccccc1[N+](=O)[O-])C(=O)OCC | 92.6% | 101% | 96.4% | 110% | 110% | 107% | 105% | 98.6% | 101%
12 | COc1ccc(Nc2ncc(Br)c(NCCCNC(=O)C3CCC3)n2)cc1 | 40.1% | 28.6% | 31.1% | -0.243% (active) | 10.6% | 14.5% | 31.6% | -15.7% (active) | 47.4%
13 | C=C1c2c(C)nn(-c3ccc(S(N)(=O)=O)cc3)c2N(C)C23CC1C1(C)c4c(C)nn(-c5ccc(S(N)(=O)=O)cc5)c4N(C)C(C)(CC12)C3 (configuration not stated) | -64% (active) | 40.1% | 64% | 39.3% | 57.6% | 49.1% | 41.6% | 54.3% | 79.2%
14 | Cc1nc2ccccc2c(/C=C/c2ccc(Cl)cc2)c1C(=O)/C=C/c1ccc(Cl)cc1 | -17.4% (active) | 5.4% (active) | -45.6% (active) | 0.984% (active) | 28.4% | -51.8% (active) | -70.6% (active) | -4.76% (active) | -15.4% (active)
15 | COC(=O)c1ccc2oc(NC(=O)c3ccc(N4CCOCC4)c([N+](=O)[O-])c3)nc2c1 | 93.3% | 99% | 92.8% | 91% | 89.8% | 99.9% | 107% | 96.9% | 103%
16 | C[C@@H]1CC[C@@H]2[C@@H]1[C@H](OC(=O)c1ccc3ccccc3c1)[C@]1(C3CCCCC3)C[C@@H](OC(=O)CO)[C@@]2(C)O1 | 31.4% | 18.5% | 89.4% | 55.5% | 75.4% | 71.1% | 73.6% | -32.1% (active) | 14.6%
17 | Clc1ccc2c(NCCCN3CCN(c4nc(N5CCOCC5)nc5ccccc45)CC3)ccnc2c1 | -39.5% (active) | 16.1% | 60.6% | 50.3% | 108% | 50.4% | -40.8% (active) | 17.2% | 25.1%
18 | COC(=O)/C(=C\c1ccc(OC)cc1)C(=O)N1c2ccccc2Sc2ccccc21 | 54.4% | 64.4% | 75.1% | 89.3% | 91.7% | 43.6% | 24.5% | 56.1% | 16.4%
19 | CCO/C=N/C1=C(C#N)C(c2ccc(OC)cc2)c2c(c3ccccc3n(C)c2=O)O1 (configuration not stated) | 102% | 104% | 100% | 98.8% | 99.9% | 101% | 114% | 107% | 108%
20 | C=C1C(=O)O[C@H]2[C@H]1CC/C(COC(=O)NCc1ccc(Cn3c(=O)sn(CCCCl)c3=O)cc1)=C\CC[C@@]1(C)O[C@@H]21 | -30.1% (active) | 43.7% | 69.8% | 15.2% | 91.9% | -36.3% (active) | -87.9% (active) | 88.2% | 104%
21 | CC(C)n1nc(C#Cc2cccc3cc(-c4cccc(C(F)(F)F)c4)ncc23)c2c(N)ncnc21 | 57.1% | 41.1% | 86.1% | 78.8% | 91% | 72% | 91.2% | 65.2% | 82%
22 | CC(C)OC(=O)OCOP(=O)(OCOC(=O)OC(C)C)C1CCCN(O)C1=O (configuration not stated) | 11.8% | 2.91% (active) | 73.4% | 36% | 5.92% (active) | 9.36% (active) | 33.5% | 7.77% (active) | 39.2%
23 | CCCCCCCCc1cc[n+](CC(=O)c2ccc(Br)cc2)cc1 | -9.98% (active) | -65.8% (active) | 51.9% | 18.8% | 22% | 1.68% (active) | -44.1% (active) | -29.2% (active) | 93.3%
24 | C=C1c2c(C)nn(-c3ccc(N)cc3)c2N(C)C23CC1C1(C)c4c(C)nn(-c5ccc(N)cc5)c4N(C)C(C)(CC12)C3 (configuration not stated) | 40.9% | 71% | 101% | 70.7% | 70.6% | 100% | 78.4% | 90.6% | 78.8%
25 | O=C(NCc1cccnc1)c1cc(-c2csc3c(=O)cc(N4CCOCC4)oc23)cc2c1OCCO2 | 9.21% (active) | 38% | 31.3% | 50.3% | 8.37% (active) | 7.23% (active) | 34.7% | 8.92% (active) | 89.3%
26 | CN1CCN(C(=O)[C@]23CCC(C)(C)C[C@@H]2C2=CC[C@@H]4[C@@]5(C)Cc6c([nH]c7ccccc67)C(C)(C)[C@@H]5CC[C@@]4(C)[C@]2(C)CC3)CC1 | 71.6% | 79.6% | 79.8% | 72% | 76.8% | 84.4% | 78.3% | 73.2% | 89.9%
27 | Clc1cnc(Nc2ccc(OCCN3CCCC3)cc2)nc1NCc1ccco1 | 6.95% (active) | 20.2% | 8.69% (active) | 51.6% | 57.8% | 15.7% | 28.8% | 31.4% | 18.5%
